This note sets out measurements from PubChem BioAssay.

Unmarked numbers belong to inactive results. The source made the active and inactive calls.

A short description of this test: S. cerevisiae RM11-1a growth modifiers, primary screen, strain RM11-1a, OD600, basal, 24 h (AID 1177).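 Also: cultures grown under basal conditions with no added stressor; test concentration not given here.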 Particulars: OD600, 24 h, higher = more signal, called active from +8 up or from −8 down.
Turning to `COCC(=C=CC[C@@H](O)c1ccccc1OCCO)C[C@@H](O)c1ccccn1`, the z-score is -0.572.
As to `CCCN1C(=O)[C@@]2(Cc3ccccc3)N=C(c3ccc(OCCCO)cc3)O[C@H]2c2ccccc21`, the z-score is 0.673.
The same measure for `NC(=O)NCC#Cc1ccc2c(c1)[C@]1(C(=O)N2)[C@H](c2ccc(OCCO)cc2)N2[C@H](c3ccccc3)[C@H](c3ccccc3)OC(=O)[C@H]2[C@@H]1C(=O)N1CCN(c2ncccn2)CC1`: 2.58.
Next, `C=CCC(OC(C)=O)[C@@H]1[C@@H](N(Cc2cccc3ccccc23)C(=O)c2ccc(C)cc2)c2cc(OCCCO)ccc2N1C(=O)c1ccc2ccccc2c1` (stereo partly specified): -1.7.
Next, `COc1ccc([Si](C)(C)[C@@H]2[C@@H](CC(=O)N(CCO)Cc3ccccc3)O[C@]3(C(=O)N(Cc4ccc(N5CCOC5=O)cc4)c4ccccc43)[C@H]2C)cc1`: 0.953.
In the case of `COc1ccccc1CN1C(=O)c2ccccc2[C@](Cc2ccccc2I)(C(=O)NCCN2CCOCC2)[C@@H]1c1ccc(CO)cc1`, the z-score was -0.897.
Next, `CN(C)CCCN1C(=O)[C@@]2(Cc3ccccc31)c1ccccc1C(=O)N(Cc1ccccc1)[C@H]2c1ccc(CO)cc1`: -0.549; `Cc1ccc(S[C@]2(C(=O)O)CC(=O)N(Cc3ccccc3C(F)(F)F)[C@@H]2c2ccc(CO)cc2)cc1`: 0.383.
As for `CCOC(=O)C1=CC[C@@H](c2ccccc2)N(S(=O)(=O)c2ccc(C)cc2)[C@H]1C=C(C)C`, the z-score was 1.65.
The same measure for `COCCOC(=O)N1C(=O)[C@@]2(c3cc(C#CCNC(N)=O)ccc31)[C@H](C(=O)N1CCCCCCC1)[C@H]1C(=O)O[C@H](c3ccccc3)[C@H](c3ccccc3)N1[C@@H]2c1ccc(OCCO)cc1`: 1.59; for `CC(C)CNC(=O)[C@@]1(C)c2ccccc2C(=O)N(Cc2ccccc2)[C@H]1c1ccc(CO)cc1`: -1.07.
Take `C=CCC(OC(C)=O)[C@@H]1[C@@H](N(Cc2ccc(-c3ccccc3)cc2)C(=O)c2cccc3ccccc23)c2cc(OCCCO)ccc2N1C(=O)c1ccc2ccccc2n1` (stereo partly specified): the z-score was -0.909.
For the compound `COc1ccc([Si](C)(C)[C@@H]2[C@@H](CCO)O[C@]3(C(=O)N(Cc4ccccc4)c4ccc(N5C(=O)COc6ccccc65)cc43)[C@H]2C)cc1`, the z-score is 4.54.
Next, `C=C(COC)/C(=C/C[C@@H](OC(=O)c1ccncc1)c1cccc(OCCO)c1)c1cc(C(=O)OC)ccc1OC`: -22.1 (active); `O=C1NC(=O)C2C1C=CC(C(O)c1ccc3c(c1)OCO3)N2Nc1ccc(Cl)cc1Cl` (stereo unspecified): -0.101; `[N-]=[N+]=NCc1ccccc1C[C@@]1(C(=O)NCCN2CCOCC2)N=C(c2ccc(OCCCO)cc2)O[C@@H]1c1ccccc1CN=[N+]=[N-]`: 1.15.
Regarding `C[N+](C)(C)CCCCCCNC(=O)[C@@H]1C[C@@H]2C(=O)NCC(=O)N2[C@@H]1c1ccc(O)cc1`, the z-score is 0.311.
The same measure for `COC(=O)[C@@]1(Cc2ccccc2N=[N+]=[N-])N=C(c2ccc(OCCCO)cc2)O[C@H]1c1ccccc1`: 1.76; for `COCCOC(=O)N1C(=O)[C@@]2(c3cc(C#Cc4ccc(OC)cc4)ccc31)[C@H](C(=O)N1CCc3cc(OC)c(OC)cc3C1)[C@H]1C(=O)O[C@H](c3ccccc3)[C@H](c3ccccc3)N1[C@@H]2c1ccc(OCCO)cc1`: 2.92.
Consider `O=C1O[C@H](c2ccccc2)[C@H](c2ccccc2)N2[C@H]1[C@@H](C(=O)N1CCCCCCC1)[C@]1(C(=O)Nc3ccc(C#CCCO)cc31)[C@H]2c1ccc(OCCO)cc1`, for which the z-score is -0.0365.
For the compound `CCCC[C@H]1OB(O)C[C@H]2C1=C(COc1ccccc1)Cn1c(=O)n(-c3ccccc3)c(=O)n12`, the z-score was 0.458.
